# Assay results: PubChem BioAssay (NCATS)
# Results filed as inconclusive are left out. Activity calls are given as the source filed them. Calls come from the whole dose curve; as a rule, active = well fitted cell-killing curve with a large enough effect; inconclusive = small, poorly fitted or top-dose-only effect; inactive = flat fitted curve, though single readings scatter.
# Experiment: MultiTox-Fluor Cytotoxicity Assay - LYMP1-001 - Live Cells (AID 947)
# Settings: LYMP1-001 lymphoblastoid cells, live-cell protease fluorescence viability; series mostly up to 92.2 µM
# Text: NIH Chemical Genomics Center [NCGC]
# NIH Molecular Libraries Screening Centers Network [MLSCN]
# National Institutes of Environmental Health Sciences [NIEHS]
# National Toxicology Program [NTP]
# We have developed a 1536-well cell-based assay for quantitative high throughput screening (qHTS) against a number of cell lines to determine in vitro cytotoxicity of small molecules. This particular assay uses a human lymphoblastoid cell line (LYMP1-001) purchased from Coriell Institute.
# NCGC Assay Protocol Summary:
# The MultiTox-Fluor Cytotoxicity Assay (Promega) is a homogeneous method to simultaneously measure the relative number of live and dead cells in culture by detecting changes in cell membrane integrity. There are two fluorogenic peptide substrates in the assay reagent. Viable cells are determined when the cell-permeant substrate (GF-AFC) enters the cell and is cleaved by protease from live cells resulting in liberated fluorophore. This live-cell protease activity restricted to viable cells is proportional to cell number. The dead cells are determined by using fluorogenic cell-impermeant peptide substrate (bis-AAF-R110) which cleaved by dead cell proteases leaking from damaged cell membrane.
# Using the MultiTox-Fluor Cytotoxicity Assay, the relative number of live cells was measured in the lymphoblastoid cell line with complete culture medium following compound treatment for 16 hours. The assay was performed in opaque black Kalypsys 1536-well plates. In the screen, tetraoctylammonium bromide was used as positive control. Library compounds were measured for their ability to cause acute toxicity in the cell line, as reflected by a decrease in live cell protease activity, in a concentration-dependent manner. […] AC50 values were determined from concentration-response data modeled with the standard Hill equation.
# qHTS protocol for MultiTox-Fluor Cytotoxicity assay
# [Step] [Parameter] [Value] [Description]
# 1. Reagent; 5 uL; 2500 lymphoblastoid cells/well
# 2. Time; 5 hr; 37 C incubation
# 4. Controls; 23 nL; Tetraoctylammonium bromide 6.4pM to 92 uM
# 5. Time; 16 hr; 37 C incubation
# 6. Reagent; 5 uL; MuliTox-Fluor Assay reagent
# 7. Time; 60 min; Room Temperature
# 8. Detection; live-cell fluorescence (Ex/Em=405/510); EnVision plate reader
# Keywords: cell viability, cytotoxicity, lymphoblastoid cell line, fluorescence, NTPHTS, NTPHTS_NCGC, NIEHS, EPA, DSSTox, MLSMR, MLSCN, NIH Roadmap, qHTS, NCGC
row,SMILES,outcome
1,[O-][Cl+2]([O-])O,inactive
2,Cl/C=C/CCl,inactive
3,O=C(O)c1cccc(Cl)c1,inactive
4,CN=C=O,inactive
5,CC(C)OS(C)(=O)=O,inactive
6,Oc1ccc(Cl)c(Cl)c1Cl,inactive
7,[C-]1=CC=CC1.[C-]1=CC=CC1.[Cl-].[Cl-].[Ti+4],inactive
8,COc1ccccc1N,inactive
9,CCCCOC(=O)c1ccccc1N,inactive
10,CCCCCCCCCCCCCl,inactive
11,CCOP(=S)(OCC)Oc1nc(Cl)c(Cl)cc1Cl,inactive
12,CC[N+](=O)[O-],inactive
13,CCCCCC[N+](=O)[O-],inactive
14,C=CC(=O)OCC(CC)CCCC (stereo not given),inactive
15,COP(=S)(OC)SCn1nnc2ccccc2c1=O,inactive
16,ClCc1ccccn1,inactive
17,CC(C#N)CCC#N (stereo not given),inactive
18,Brc1ccc(Oc2ccc(Br)cc2Br)c(Br)c1,inactive
19,O=P(OCCCl)(OCCCl)OCCCl,inactive
20,Clc1cc(Cl)c(Cl)c(Cl)c1,inactive

row,SMILES,outcome
1,Nc1ncc([N+](=O)[O-])s1,inactive
2,COC(=O)Nc1cccc(OC(=O)Nc2cccc(C)c2)c1,inactive
3,CCN(CC)CCO,inactive
4,Oc1c(Cl)c(Cl)cc(Cl)c1Cl,inactive
5,CCCCCCCCCCCOC(=O)c1ccccc1C(=O)OCCCCCCCCCCC,inactive
6,Clc1ccccc1,inactive
7,Nc1cccc(Cl)c1,inactive
8,Nc1c(Br)cc([N+](=O)[O-])cc1[N+](=O)[O-],inactive
9,C=C(Cl)CCl,inactive
10,O=[N+]([O-])c1ccc(O)c([N+](=O)[O-])c1,inactive
11,CCCCCOC(=O)c1ccccc1C(=O)OCCCCC,inactive
12,ClCCOCCCl,inactive
13,CCCC[N+](=O)[O-],inactive
14,Oc1cc(Cl)c(Cl)c(Cl)c1,inactive
15,CCOP(=S)(OCC)SCCSCC,inactive
16,CC(C)[C@]12CC(=O)[C@H](C)[C@H]1C2,inactive
17,CC(C)[N+](=O)[O-],inactive
18,Cc1cc(-c2cc(C)c(N)c(C)c2)cc(C)c1N,inactive
19,Nc1ccccc1-c1ccccc1,inactive
20,Nc1cc(Cl)ccc1Cl,inactive
